49 molecules from ChEMBL document CHEMBL3988442, “University of Dundee, Small-Polar-MMV Screening Library” (2021) can be followed below.

About 13,000 (27%) of roughly 48,000 compounds showed an effect of 50% or more. Some of the results follow.

The subject of this experiment is Wolbachia pipientis. Briefly: Anti-Wolbachia Cell-Based Screen. The format is functional. Also on record: scale not given: in the data most compounds retested in dose-response had high values. To be noted: 5 µM.
For the molecule `CC(C)NS(=O)(=O)c1cc(C(=O)O)cc(-c2ccccc2CO)c1`, the “Percent Effect” value was found to be 11.88%.

On to `Cc1cc(C(=O)N2Cc3ccccc3OC3(CCOCC3)C2)nc(N)n1`, for which the “Percent Effect” value was -4.105%.

For `CC(C)OCCCNC(=O)[C@@]12CNC[C@@H]1CN(S(C)(=O)=O)C2`, the “Percent Effect” value was 4.002%.

In the case of `CCc1ccc(NC(=O)N2C[C@H]3C[C@H](C(=O)NC(C)C)[C@@H](C2)O3)cc1`, the “Percent Effect” value was determined as 101%.

With `OCCC1CN(c2ncnc3[nH]cnc23)CCN1Cc1cccs1` (centres undefined), the “Percent Effect” value was 9.965%.

`CCCC(=O)N1CCCC(c2ccccn2)C1` (centres undefined): the “Percent Effect” value is given as 152.5%.

Turning to `O=C(O)C[C@@H]1CCN(C(=O)C2CCCC2)C[C@@H]1CCN1CCCCC1`, the “Percent Effect” value is given as 3.998%.

Regarding `O=C1CC[C@@H]2[C@@H](CCN2S(=O)(=O)C2CC2)N1CC1CC1`, the “Percent Effect” value is 105.6%.

On to `O=C(C(c1ccc(F)cc1)N1CCCCC1)N1CCn2cncc2C1` (centres undefined), for which the “Percent Effect” value turned out to be 7.503%.

`O=C(O)C(F)(F)F.c1cnc(N2CC3(CCN(C4CCOCC4)CC3)c3ccccc32)nc1`: the “Percent Effect” value worked out at 5.791%.

As for `COCc1ccccc1C(=O)NS(=O)(=O)CCCC#N`, the “Percent Effect” value is listed as -8.648%.

For the molecule `CC(NS(=O)(=O)N(C)C(C)C)C(=O)N(C)C` (centres undefined), the “Percent Effect” value is listed as -8.822%.

With `O=C(C1CCCN(Cc2cccnc2)C1)N1CCc2sccc2C1` (centres undefined), the “Percent Effect” value was found to be 6.643%.

In the case of `Cc1ncnc2c1CCN(C(=O)c1ccncc1)CC2.O=C(O)C(F)(F)F`, the “Percent Effect” value worked out at -2.654%.

As to `CC(=O)N1C[C@@H]2CN(S(=O)(=O)C3CC3)CCO[C@@H]2C1`, the “Percent Effect” value was 81.74%.

With `CC(C)N1CCO[C@H]2CN(C(=O)c3ccc(N(C)C)cc3)C[C@H]21`, the “Percent Effect” value is -8.625%.

For the molecule `Cc1nc(CNC(=O)NCCc2ccc(N(C)C)cc2)cs1`, the “Percent Effect” value was 2.73%.

For the molecule `CCN(C)C(=O)CN1CCC(c2cc(N3CCOCC3)nc(C)n2)CC1`, the “Percent Effect” value is given as 11.68%.

As to `COc1ccc(OC)c(C2CCN(C(=O)[C@H]3CC[C@@H](O)CC3)C2)c1` (some centres undefined), the “Percent Effect” value is reported as 4.796%.

As to `Cl.NC(=O)COc1ccc(CNCc2ccc(F)cc2F)cc1`, the “Percent Effect” value was -6.385%.

Regarding `CO[C@H]1CN(C(=O)c2ccc(C)o2)[C@@H]2CCCO[C@H]12`, the “Percent Effect” value was 2.722%.

As to `COc1ccc(-c2nccn2CC(O)CN2CCCC2)c(F)c1` (centres undefined), the “Percent Effect” value is 5.429%.

For `Cc1ccccc1CN1CCC2(CC1)CN(S(=O)(=O)c1ccccc1)C2.O=C(O)C(F)(F)F`, the “Percent Effect” value is recorded as -17.23%.

Regarding `O=C1CNc2ncnc(Nc3cnn(Cc4ccccc4F)c3)c2N1`, the “Percent Effect” value came out at 112.6%.

With `COc1ccnc(N2CCC(=O)N(CC3CC3)C(C(C)C)C2)n1` (centres undefined), the “Percent Effect” value is reported as -66.14%.

Turning to `O=C(COC[C@@]12CCC[C@@H]1CN(C1CCCC1)C2)N1CCCC1.O=C(O)C(F)(F)F`, the “Percent Effect” value came out at 93.22%.

In the case of `Cc1ncoc1C(=O)N1CCc2[nH]nc(-c3ccc4c(c3)OCO4)c2C1`, the “Percent Effect” value is on record as -5.297%.

For `CC(C)n1cc(CN2CCCN(C(=O)c3cccn3C)CC2)cn1`, the “Percent Effect” value is 7.673%.

For the molecule `O=C(c1cccc2c1OCCO2)N1CCCC(n2ccnc2)C1` (centres undefined), the “Percent Effect” value is recorded as -8.704%.

For `CN(Cc1nc(Cc2cccc(F)c2)no1)C1CCOCC1`, the “Percent Effect” value turned out to be 108%.

Take `Cn1ccc(C(=O)NC2CCC23CCN(C(=O)c2cnccn2)CC3)c1` (centres undefined): the “Percent Effect” value is on record as 13.19%.

Regarding `Cc1ccccc1C(=O)NCc1ccc(N2CCNC(=O)C2)c(F)c1`, the “Percent Effect” value was -11.32%.

For `COC(=O)C(C)CN(Cc1ccccc1)C(=O)CN1CCCNC1=O` (centres undefined), the “Percent Effect” value is -9.826%.

For `O=C(NCCCOCC1CC1)Nc1ccc(F)cc1`, the “Percent Effect” value was found to be 3.334%.

Regarding `CCN(C)Cc1cnc(S(=O)(=O)CC)n1CCOC`, the “Percent Effect” value is on record as 2.274%.

Regarding `COc1cc(CNC2CCCN(c3ncccn3)C2)cc2c1OCO2` (centres undefined), the “Percent Effect” value amounted to -8.887%.

With `CC/N=c1\nc(NCC)nc2n1C(O)(Nc1cc(Cl)ccc1Cl)CS2` (centres undefined), the “Percent Effect” value came out at 112.8%.

For the molecule `O=C(Nc1ccccc1)C1=NOC2(CCCN(C(=O)N3CCCC3)C2)C1` (centres undefined), the “Percent Effect” value stood at 131.1%.

With `Cc1nc(C2CCCN2C(=O)CCCn2cccn2)no1` (centres undefined), the “Percent Effect” value came to 80.92%.

For the molecule `CNC(=O)CN1CCC2(CCCN(CC3CCOC3)C2)CC1.O=C(O)C(F)(F)F.O=C(O)C(F)(F)F` (centres undefined), the “Percent Effect” value was 105.4%.

Regarding `Cc1nc(C)n(CC2CCCN2Cc2nc(N)c3ccccc3n2)n1` (centres undefined), the “Percent Effect” value turned out to be 4.973%.

Regarding `CN(C)CCn1ccnc1C1CCN(C(=O)CCc2ccncc2)CC1`, the “Percent Effect” value is given as -7.346%.

Turning to `Cc1cc(N2CCC(N(C)C(=O)Nc3ccccc3)CC2)nc(C)n1`, the “Percent Effect” value was found to be 1.821%.

With `O=C(CCOCC(F)(F)F)N1CCCC1c1noc(C2CC2)n1` (centres undefined), the “Percent Effect” value was 110.3%.

As to `Nc1nc2c(c(NCc3ccc(C(=O)N4CCCC4)cc3)n1)CCCC2`, the “Percent Effect” value is on record as -8.867%.

As to `COc1ccc(CNC(=O)NCCc2nc(C)c(C)s2)cn1`, the “Percent Effect” value is -8.722%.

Turning to `CCS(=O)(=O)c1ncc(CN(C)Cc2ccccn2)n1CCOC`, the “Percent Effect” value is on record as -6.84%.

For the molecule `O=C(O)C(F)(F)F.O=S(=O)(C1CC1)N1CC[C@@H]2[C@@H]1CCN2Cc1cccs1`, the “Percent Effect” value was 10.91%.

For `CC1(C)OC(=O)N(CCOc2ccc(F)cc2)C1=O`, the “Percent Effect” value turned out to be 112.1%.
